According to PubChem BioAssay AID430 (Sanford-Burnham Center for Chemical Genomics, 2006):
Out of some 63,000 compounds screened, about 1,100 (1.7%) were called active. The full list was thinned out, with actives kept by preference. Entries with a potency or affinity are not part of this list. A number with no mark means an inactive call. Rule as the data show it: active = cytotoxicity above about 50%; inactive = the rest.

Assay: cytotoxicity in HPDE-C7 cells, cell-based, fluorescence, HTS (AID 430);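 also: cells exposed to compound for 48 hours before viability readout; 0% = vehicle and 100% = reference cytotoxic drug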
Conditions: HPDE-C7 pancreatic duct cells viability, at 10 µM, active compounds read high

Row | SMILES | cytotoxicity
1 | CCCc1cc(=O)[nH]c(SC(CC)C(=O)Nc2ccccc2C#N)n1 (stereo unspecified) | -23.8%
2 | COc1cc2c(C#N)c(N3CCCCC3)nc(N)c2c(N)n1 | 44.8%
3 | COc1ccc(NC(C)=O)cc1NC(=O)CSc1nnc(-c2ccccc2)n1N | -1.2%
4 | O=C1CC(O)(C(F)F)Oc2ccc3ccccc3c21 (stereo unspecified) | -12.2%
5 | CCCc1cc(C(=O)Cc2ccc(C(=O)OCC)o2)c(O)cc1O | 24%
6 | COc1cccc(C2C=C(c3ccc(Br)s3)Nc3ncnn32)c1OC (stereo unspecified) | -9.3%
7 | Cc1ccc(C)c(NC(=O)CCn2nc(C)cc2C)c1 | -17.9%
8 | COC(=O)C1=C(C)NC(C)=C(C(=O)OC)C1c1cc2cc(C)ccc2[nH]c1=O | 2.9%
9 | CCN1C(=O)c2cccc3c(S(=O)(=O)Nc4nc(C)cs4)ccc1c23 | 58.9% (active)
10 | CCOc1cc(S(=O)(=O)n2c(C)nc3ccccc32)ccc1F | 2.2%
11 | CCCCNC(=O)NCC(=O)Nc1ccc(F)c(F)c1 | -4%
12 | CCOC(=O)c1c(NC(C)=O)sc2c(O)cccc12 | 21.8%
13 | Cc1cc(C(=O)Nc2sc3c(c2C#N)CCC3)no1 | 53.5% (active)
14 | COc1ccc2c(c1)C=CC1(O2)N(CCO)c2ccccc2C1(C)C (stereo unspecified) | 32.6%
15 | O=C(NCCn1cccc1)c1cccc2ccccc12 | 1.3%
16 | CCOc1ccccc1-n1nnnc1SCC(=O)Nc1cc2oc3ccccc3c2cc1OC | 43.6%
17 | Cc1ccc(C)c(NC(=O)c2nnn(Cc3ccccc3C)c2N)c1 | 1.7%
18 | COc1ccc(-c2nnc3sc(-c4c(OC)cccc4OC)nn23)cc1 | 10.9%
19 | NC(=O)CSc1nc2ccccc2n1-c1ccccc1 | -1.9%
20 | COc1ccccc1NC(=O)N(Cc1ccco1)Cc1cc2ccc(C)c(C)c2[nH]c1=O | 72.8% (active)
21 | O=C(c1cc2ccccc2oc1=O)N1CCSC1c1ccco1 (stereo unspecified) | 4.9%
22 | CCCN(CCC)S(=O)(=O)c1ccc(C(=O)Nc2nnc(-c3cc(OC)cc(OC)c3)o2)cc1 | 47.5%
23 | O=C(CN1CCN(c2ccccn2)CC1)Nc1ccc(OCc2ccccc2)cc1 | 3.7%
24 | Cc1nc2sc(C(c3cccs3)N3CCC(C(N)=O)CC3)c(O)n2n1 (stereo unspecified) | -20.4%
25 | C=CCn1c(SCC(=O)Nc2cccc(C(=O)OC)c2)nnc1C(C)NC(=O)c1cccs1 (stereo unspecified) | -5%
26 | Cc1cccc(OCCCC(=O)Nc2ccc3c(c2)OCO3)c1 | 34%

Row | SMILES | cytotoxicity
27 | COc1ccc(OC)c(Nc2nc(-c3sc(C)nc3C)cs2)c1 | 7.9%
28 | Cc1ccc(C(=O)Nc2ncc(Cc3ccccc3)s2)o1 | 31.4%
29 | CC(C)Sc1nc(NCc2ccco2)c2c3c(sc2n1)COC(C)(C)C3 | 83.4% (active)
30 | CN(C)/C=C1\C(=O)c2ccc(N(C)C)nc2CC1c1ccccc1 (stereo unspecified) | 60.7% (active)
31 | COc1ccccc1-c1nnc(Nc2nc3c(OC)cccc3s2)o1 | 54.9% (active)
32 | CSCCC(NC(=O)c1ccccc1)C(=O)NCc1ccco1 (stereo unspecified) | -8.6%
33 | O=C(c1cc(Cl)ccc1Cl)N1CCN(c2ccccn2)CC1 | 5.9%
34 | COc1cc(/C=C/C2=NC(=O)C(C)(C)O2)ccc1O | 53.4% (active)
35 | CC(C)c1nnc(NC(=O)Cc2cccs2)s1 | 1.9%
36 | CCOc1ccc(C)cc1S(=O)(=O)NC1CCCCC1 | 4.3%
37 | Cc1cc(Cl)c(S(=O)(=O)NCc2ccncc2)cc1OCC(N)=O | 5.1%
38 | O=C(c1cccs1)N(Cc1cccc(Cl)c1)C1CCS(=O)(=O)C1 (stereo unspecified) | -4.1%
39 | O=C1c2ccccc2-c2nccnc21 | -15.6%
40 | O=C(c1ccc(Cn2cc(Br)cn2)cc1)N1CCN(c2ccccc2)CC1 | 53.1% (active)
41 | O=C(COc1ccccc1)N1CCN(C(=O)c2cccc(F)c2)CC1 | -40.5%
42 | O=C(c1ccc(F)cc1)C1CCN(CCn2c(=O)[nH]c3ccccc3c2=O)CC1 | 5.4%
43 | CCOC(=O)N1CCN(C(=O)c2ccc3c(=O)n(Cc4ccc(OC)cc4)c(=S)[nH]c3c2)CC1 | -14.8%
44 | O=C(CSc1nnc(-c2ccccc2)o1)n1c2c(c3ccccc31)CCCC2 | 53.3% (active)
45 | O=c1oc(-c2cccs2)nc2sc3c(c12)CCC3 | 28.2%
46 | CCCOC(=O)c1ccc(-c2c(C)noc2-c2ccc(OC)cc2O)o1 | -2.8%
47 | CC(C)(C)NC(=O)CSc1nnc(C2CC2)n1Cc1ccccc1 | -7.8%
48 | COc1ccccc1-c1cc(C(=O)Nc2c(F)cc(F)cc2Br)no1 | -10.6%
49 | CCCCS(=O)(=O)NC1=NCN(CCO)CN1 | -7.4%
50 | CCOC(=O)c1[nH]c(C)c(C(=O)N2CCc3ccccc32)c1C | 58.8% (active)
51 | Cc1cc(C(=O)Nc2nc3c(s2)CCCC3)cs1 | -5.9%
52 | COc1ccc(C(C#N)Nc2ccccc2OC)cc1 (stereo unspecified) | -4.6%

Row | SMILES | cytotoxicity
53 | CCCc1cc(C(=O)NC2CCCC2)no1 | -4.5%
54 | OCCN1CCN(C(=S)c2ccc(Cl)cc2)CC1 | -26%
55 | CCn1c(C(C)NC(=O)c2ccc(OC)c(OC)c2)nc2ccccc21 (stereo unspecified) | 5.7%
56 | FC(F)(F)c1cc(-c2ccco2)nc(-n2cnc3ccccc32)n1 | 0%
57 | O=C(CCCSc1nc2ccccc2s1)NCc1ccco1 | -2.9%
58 | Nc1nonc1C(=O)NCCN=Cc1cc(Cc2ccccc2)cc(Br)c1O | 87.2% (active)
59 | COc1ccccc1NC(=O)CSc1nnnn1-c1ccc2c(c1)OCO2 | -9.1%
60 | O=c1[nH]c2ccccc2cc1-c1noc(-c2cccnc2)n1 | 6.4%
61 | CCN(CC)c1ccc(NC(=O)c2c(OC)cccc2OC)c(C)c1 | 0.4%
62 | Cc1cc(C)cc(NC(=O)c2nnn(Cc3cc(C)ccc3C)c2N)c1 | 58.9% (active)
63 | CCCCN(CCCC)S(=O)(=O)c1ccc(C(=O)Nc2nnc(CSC)o2)cc1 | 73.1% (active)
64 | CCOC(=O)c1c(C2COc3ccccc3O2)csc1N (stereo unspecified) | -2.8%
65 | CCOC(=O)c1[nH]c2ccc(Br)cc2c1NC(=O)CCN1CCCCC1 | 0.6%
66 | COc1ccccc1N1CCN(Cc2ccco2)CC1 | -25.7%
67 | COc1ccc(C(OC(=O)c2c(C)noc2C)C(=O)NC2CCCC2)cc1 (stereo unspecified) | 1.7%
68 | COc1ccc(C(C#N)N2CCCCCC2)cc1OC (stereo unspecified) | 2.4%
69 | Cc1ccc(N2CCN(CCc3nc4cc(NS(C)(=O)=O)ccc4n3C)CC2)cc1 | -22.1%
70 | C1CCN(c2nc(N3CCCCC3)nc(N3CCNCC3)n2)CC1 | 2.9%
71 | CCOCCCNC(=O)Cn1ncc2c(=O)oc3ccccc3c21 | -3.8%
72 | CCCc1nc(NC2CCCCC2)c(C#N)c2c1COC(C)(C)C2 | -4.4%
73 | COC(=O)c1ccc(NC(=O)CCN2CCN(c3ccccc3)CC2)cc1 | 37.6%
74 | CC1CCCN(c2nc3ccccc3nc2C(C#N)S(=O)(=O)c2ccccc2)C1 (stereo unspecified) | 52.3% (active)
75 | N#Cc1c(NC(=O)Cn2c(=O)oc3ccccc32)oc(-c2ccccc2)c1-c1ccccc1 | 72% (active)
76 | C=CCN1C(=O)C(CC(=O)O)SC1=Nc1c(C)n(C)n(-c2ccccc2)c1=O (stereo unspecified) | -3.1%
77 | CCC(=O)N1CC23C=CC(CC2CC12CCCCC2)O3 (stereo unspecified) | -6.8%
78 | c1ccc(-c2ccc(-c3nc(-c4ccccn4)no3)cc2)cc1 | -4.1%

Row | SMILES | cytotoxicity
79 | c1ccc2oc(SCc3nc4ccccc4s3)nc2c1 | 8.6%
80 | COc1ccc(CNC(=O)CSc2nnc(-c3ccc(NC(C)=O)cc3)n2C)cc1 | -3.1%
81 | N=c1n(CCN2CCCCC2)c2ccccc2n1CC(O)c1cccc(Br)c1 (stereo unspecified) | 44.6%
82 | CCOCCCN1CC(C(=O)NCCc2ccccc2)CC1=O (stereo unspecified) | -5.3%
83 | COc1cc(C(=O)Nc2ccc(NC(=O)c3ccco3)nc2)cc(OC)c1OC | -2.5%
84 | Cc1nnc(C)n1/N=C/c1cc(Br)ccc1O | -12.5%
85 | Cc1cc(C)n(-c2ccc(C(=O)NC(C)C)cc2)n1 | -1%
86 | c1ccc(CN2CCN(c3ncnc4nc[nH]c34)CC2)cc1 | 8.4%
87 | CCOC(=O)c1[nH]c(C)c(C(=O)Nc2cc(Cl)ccc2C)c1C | 60.6% (active)
88 | O=C(O)C1C2C=CC3(CN(CC(O)COc4ccccc4)C(=O)C13)O2 (stereo unspecified) | -8.7%
89 | CCCCCn1c(CN2CCN(c3cccc(Cl)c3)CC2)nc2c1c(=O)[nH]c(=O)n2C | 43.9%
90 | CCC(Sc1nncn1C)C(=O)Nc1nnc(-c2ccccc2Cl)s1 (stereo unspecified) | 3.8%
91 | Cc1cccc(-c2nnc(-c3ccccc3)o2)c1 | -3.9%
92 | Cc1ccc(NC(=O)c2nnn(-c3cc(C)cc(C)c3)c2N)cc1 | 55.6% (active)
93 | O=C1SC(SCc2ccccc2)=N/C1=C\c1ccco1 | 2.6%
94 | CCCCn1c(NC(=O)c2ccccc2Cl)c(C#N)c2nc3ccccc3nc21 | 61.7% (active)
95 | O=C(Cn1c(=O)[nH]c2ccsc2c1=O)N1CCN(c2ccc(F)cc2)CC1 | 9.5%
96 | COc1ccc(C(=O)OC(C)CN2CCOCC2)cc1OC (stereo unspecified) | -1.4%
97 | CCOC(=O)CCC(=O)Nc1ccc(S(=O)(=O)N2CCCC2)cc1 | -1.2%
98 | Cc1cc(Nc2cc(C)on2)n2ncnc2n1 | 1.6%
99 | Cc1ccc(C2C=C(c3ccccc3OC(F)F)Nc3ncnn32)cc1 (stereo unspecified) | -8.7%
100 | O=C(CSc1nc2cc(Cl)ccc2s1)N1CCN(C(=O)c2ccco2)CC1 | -2.2%
101 | CCn1cc(C(=O)NCCCN(C)c2ccccc2)c(=O)c2cc(S(=O)(=O)N(C)C)ccc21 | 10.5%
